Source: PubChem (Broad Institute)
DUX4 txn inh – blocks DUX4-driven transcriptional activation; 293T-iDUX4 ZSCAN4-Gaussia luciferase reporter, 24 h; active compounds read low; activity change, negative = inhibition, % (no concentration beside the values); hit rate 0.8% among 37,000;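 active = mean inhibition of at least 10% in the main channel, exceeding the control channel by a set limit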
Hits are given with their value; - = inactive; ! = not active in a repeat. This is one part of a sample in which hits are shown more often than they occur.

SMILES	DUX4 txn inh
COc1cccc(-c2ccc(C3[C@H]4CNC[C@@H]3N4S(=O)(=O)Cc3ccccc3)cc2)c1 (stereo partly drawn)	-
COc1ccccc1C#Cc1ccc([C@H]2[C@H]3CN(S(C)(=O)=O)CCCCN3[C@H]2CO)cc1	-
OC[C@H]1[C@H](c2ccc(C#CC3(O)CCCC3)cc2)[C@@H]2CN(Cc3ccncc3)CCCCN12	-
COCC(=O)N1[C@H](CO)[C@@H](c2ccccc2)C12CN(C(=O)NC1CCCC1)C2	-
COc1cccc(C#Cc2ccc([C@H]3[C@H](CO)N4C(=O)CN(C(=O)Cc5cccnc5)C[C@@H]34)cc2)c1	-
COc1ccc(NC(=O)N2C[C@@H]3N[C@H](C2)C3c2ccc(-c3cccc(F)c3)cc2)cc1 (stereo partly drawn)	-
C[C@@H]1CN([C@H](C)CO)C(=O)CCCn2nncc2CO[C@@H]1CN(C)C(=O)Nc1ccc(C(F)(F)F)cc1	-
COc1ccc2c3c(n(C)c2c1)[C@@H](CO)N(S(C)(=O)=O)CC31CCN(C(=O)C2CCCC2)CC1	-
C/C=C/c1cnc2c(c1)C(=O)N([C@@H](C)CO)C[C@H](C)[C@@H](CN(C)C(=O)NC1CCCC1)O2	-
COc1ccc2c3c(n(C)c2c1)[C@H](CO)N(Cc1nccs1)CC31CCN(C(C)=O)CC1	-
CC=Cc1ccc2n(c1=O)C[C@@H]1[C@@H](CO)[C@H](C(=O)N(C)C)[C@H]2N1CC1CC1 (mixture of isomers)	-
O=C(C1CCCC1)N1C[C@@H]2N[C@H](C1)C2c1ccc(-c2ccncc2)cc1 (stereo partly drawn)	-27.9!
C[C@@H]1CN([C@H](C)CO)C(=O)c2ccccc2-c2ccccc2CO[C@@H]1CN(C)Cc1ccc2c(c1)OCO2	-
O=C(Nc1cccc(F)c1)N1CCCCN2[C@H](C1)[C@@H](c1ccc(C#Cc3cccnc3)cc1)[C@@H]2CO	-
O=C(C1CCCCC1)N1CC2(C1)[C@H](c1ccccc1)[C@@H](CO)N2Cc1ccc(Cl)cc1	-51
N#Cc1cccc(-c2ccc3c(c2)[C@@H]2[C@@H](CCN2Cc2cncnc2)[C@@H](CO)N3)c1	-
CNC[C@@H]1Oc2c(NC(=O)Nc3c(C)noc3C)cccc2C(=O)N([C@@H](C)CO)C[C@H]1C	-
C[C@@H]1CCCCO[C@@H](CN(C)C(=O)Nc2ccc3c(c2)OCO3)[C@@H](C)CN([C@@H](C)CO)C(=O)c2cc(NC(=O)C3CCCCC3)ccc2O1	-
CCCC(=O)N1CC2(C1)CN(Cc1ccncc1)[C@@H](CO)c1[nH]c3cc(OC)ccc3c12	-
CO[C@H]1CC[C@H]2CCN(C)C(=O)[C@H](C)[C@H](OC)CN(C)C(=O)c3cccc(C#N)c3OC[C@@H]1O2	-
Cc1cccc(S(=O)(=O)N[C@@H]2CC[C@@H](CCn3cc(-c4ccccn4)nn3)O[C@H]2CO)c1	-
COc1ccc2c3c(n(C)c2c1)[C@@H](CO)N(CC1CC1)CC31CCN(C(=O)c2ccccc2)CC1	-32
COc1cccc(CN2[C@@H](CO)[C@H](c3ccccc3)C23CN(Cc2ccccc2OC)C3)c1	-44
C[C@H]1CN([C@@H](C)CO)C(=O)c2c(c3ccccc3n2C)-c2ccccc2CO[C@H]1CN(C)Cc1cccc(C(=O)O)c1	-
CC(C)NC(=O)N1C[C@H]2[C@@H](c3ccccc31)[C@@H](CO)N2C(=O)c1ccc(F)cc1	-
SMILES	DUX4 txn inh
Cc1cccc(-c2ccc([C@@H]3[C@H]4CN(CCC(F)(F)F)CCCCN4[C@H]3CO)cc2)c1	-31.2
CN(C)C(=O)c1ccc(-c2ccc([C@@H]3[C@H](CO)N4CCCCN(CCC(F)(F)F)C[C@@H]34)cc2)cc1	-
O=C(C[C@@H]1CC[C@H]2[C@@H](COC[C@H](O)CN2Cc2ccc(F)cc2)O1)NCc1ccccc1Cl	-
CCCNC(=O)N[C@H]1C=C[C@@H](CC(=O)NCCc2ccccc2)O[C@H]1CO	-
CCC(=O)N1CC[C@@H]2[C@@H](CO)Nc3ccc(C#Cc4cccc(OC)c4)cc3[C@@H]21	-
CCCNC(=O)N1CC2(C1)CN(C(=O)CCC)[C@@H](CO)c1[nH]c3cc(OC)ccc3c12	-
Cc1noc(C)c1NC(=O)N(C)C[C@H]1OCCCC[C@@H](C)Oc2ccc(N(C)C)cc2C(=O)N([C@H](C)CO)C[C@H]1C	-
COc1ccc2c3c(n(C)c2c1)[C@@H](CO)NCC31CN(Cc2ccc(-c3ccccn3)cc2)C1	-
CO[C@H](C(=O)N(C)C[C@H]1OCc2ccccc2-c2c(n(C)c3ccccc23)C(=O)N([C@@H](C)CO)C[C@H]1C)c1ccccc1	-
O=S(=O)(c1ccccc1F)N1CC[C@@H]2[C@H]1c1cc(-c3ccc(F)cc3)ccc1N[C@@H]2CO	-
CN1c2ccc(-c3cccc(F)c3)cc2[C@@H]2[C@@H](CCN2C(=O)C2CCOCC2)[C@@H]1CO	-
